Compound activity as filed in PubChem BioAssay.
PKM2 activator – qHTS Assay for Activators of Human Muscle isoform 2 Pyruvate Kinase; Pyruvate kinase PKM (Homo sapiens), P14618; purified PKM2, Kinase-Glo ATP luminescence, activation; response scale: 0% is enzyme alone, no compound; Potency, µM (doses to about 57.5 µM), for the others: at the highest dose activation, actives largely listed as activators; 260,000 compounds, 0.34% hits; note: potency is the fitted concentration of half-maximal effect; % is set by controls: 0 for no effect and ±100 for the full control effect; nearly all actives have a fitted effect of over 55% in size
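Purified hPK-M2 (>95% pure) converted ADP (0.1 mM final) to ATP with 0.5 mM PEP in 50 mM imidazole pH7.2, KCl, MgCl2, Tween 20, BSA; 1 h at room temperature. ATP detected by Kinase-Glo luminescence.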
ClpP mod – qHTS Assay for Activators of ClpP | 340,000 compounds, 1.9% hits | ATP-dependent Clp protease proteolytic subunit (Bacillus subtilis (strain 168)), P80244 | Potency, µM (highest dose often 57.5 µM), for inactives: top-dose activity change, negative = active | purified B. subtilis ClpP, FRET peptide cleavage, 20 min; active = well fitted falling curve with a large enough effect; inconclusive = small, poorly fitted or top-dose-only effect; inactive = no such curve, though single readings can be large or run the other way; note: potency is the fitted concentration of half-maximal effect; the source files actives as falling curves though it sought activators and does not explain the sign; nearly all actives have a fitted effect of over 65% in size
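ClpP 10 microg/mL final, pH 8 Tris/KCl buffer with BSA, glycerol, Tween-20; compound pinned in; FRET-FV substrate; RT 20 min; Ex320/Em430; ΔFRET vs ADEP 5.8 microM, DMSO, no enzyme.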
Pin1 inh – qHTS Assay to Find Inhibitors of Pin1. AID 504891, 2011. Potency, µM (titrated, usually from 115 µM), inactives show at the top dose activity, negative = inhibition, hits mostly inhibitors. 390,000 compounds, 0.009% hits. Pin1 FP peptide displacement, HiFluor488, 10 min. Peptidyl-prolyl cis-trans isomerase NIMA-interacting 1 (Homo sapiens), Q13526; active = well fitted inhibition curve with a large enough effect in the polarisation, with a control signal flat, not every such curve was filed as active; inconclusive = small, poorly fitted or top-dose-only effect, or effect the other way, or a change in a side signal; inactive = no such curve, though single readings can be large or run the other way; the % refers to the polarisation; note: potency is the fitted concentration of half-maximal effect; % is set by controls: 0 for no effect and ±100 for the full control effect
USP2a block – qHTS Assay for Inhibitors of Ubiquitin-specific Protease USP2a Using CHOP2 as the Reporter; 330,000 compounds, 0.01% hits; USP2 core, Ub-CHOP2 coupled fluorogenic reporter, 485/531; Potency, µM (titrated, usually from 38.3 µM), inactives show top-dose activity change, negative = inhibition, usual class: inhibitors; Ubiquitin carboxyl-terminal hydrolase 2 (Homo sapiens), O75604;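 note: potency is the fitted concentration of half-maximal effect; plate controls were DMSO wells for no effect and full inhibition by NEM control for full effect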
Target sequence (O75604 whole entry, looked up): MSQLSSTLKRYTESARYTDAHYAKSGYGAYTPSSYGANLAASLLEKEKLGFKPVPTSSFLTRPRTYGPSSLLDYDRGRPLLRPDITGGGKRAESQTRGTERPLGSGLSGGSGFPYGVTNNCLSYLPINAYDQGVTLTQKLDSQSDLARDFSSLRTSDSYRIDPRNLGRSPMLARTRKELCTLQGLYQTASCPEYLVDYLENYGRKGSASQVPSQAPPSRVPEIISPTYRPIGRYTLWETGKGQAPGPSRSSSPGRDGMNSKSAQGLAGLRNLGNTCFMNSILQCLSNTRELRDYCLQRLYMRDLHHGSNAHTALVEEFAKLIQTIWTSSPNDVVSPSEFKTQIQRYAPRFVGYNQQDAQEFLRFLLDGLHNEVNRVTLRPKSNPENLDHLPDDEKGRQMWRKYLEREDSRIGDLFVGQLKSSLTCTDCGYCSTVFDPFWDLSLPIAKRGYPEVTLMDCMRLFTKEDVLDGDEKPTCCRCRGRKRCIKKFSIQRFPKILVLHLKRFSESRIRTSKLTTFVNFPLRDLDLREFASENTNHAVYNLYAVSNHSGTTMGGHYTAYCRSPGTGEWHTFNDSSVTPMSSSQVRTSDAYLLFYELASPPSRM
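USP2 core (10nM final) preincubated 30min RT with compound in 20mM Tris-HCl pH 8.0, 2mM CaCl2, 2mM beta-mercaptoethanol, 0.05% CHAPS; 25nM Ub-CHOP2 plus 25nM reporter substrate added, fluorescence (Ex485/Em531) read after 60min.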
IL2 activator – qHTS of IL-2 Activators. IL-2 activation reporter assay, cell-based qHTS; stimulated with anti-CD3/CD4/CD28 beads; in transgenic mouse T cells. activation, % (series mostly up to about 46 µM). 360,000 compounds, 0.065% hits. AID 652025, 2013; in the data active = activation above about 50%; inconclusive = mostly about 30% to 49%; note: 0% is about no effect
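Readout: EGFP and DsRed signals by fluorescent plate cytometry. Unstimulated transgenic mouse T cells received compound 60 min before antibody-bead stimulation, then incubated 18 h at 37 degrees C.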
Integrin act MD – qHTS for Activators of Integrin-Mediated Alleviation for Muscular Dystrophy. alpha7betagal myoblasts, beta-gal FDG fluorescence, 48 h. Potency, µM (highest dose often 38.3 µM), without a hit: top-dose activation, usual class: activators. 350,000 compounds, 0.064% hits. AID 624291, 2012;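 note: potency is the fitted concentration of half-maximal effect; 100% = response of the positive control SU9516; nearly all actives have a fitted effect of over 60% in size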
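Alpha7betagal+/- myoblasts (passage 13) were plated 16-24 hr, then exposed to compounds (1:260 dilution of DMSO stock) for 48 hours at 37C. After MPER lysis, β-galactosidase reporter activity was read as FDG fluorescence (ex 480/em 540) after 30 minutes.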
* = called active by the depositor; [ ] = dose if it differs, or a comment. Most compounds without a hit are left out; they make up all but 1.9% or so of the library. Unless noted, calls come from the whole dose curve; as a rule, active = well fitted curve in the direction sought with a large enough effect; inconclusive = small, poorly fitted or top-dose-only effect, or another doubt; inactive = no such curve, though single readings can be large; an effect the other way counts as inactive or inconclusive.

Screening CC1CN(C(=O)/C=C/c2ccc3c(c2)OCO3)CC(C)O1 (stereo not given) returned PKM2 activator 10.9%, ClpP mod 28.2µM*, Pin1 inh 7.3%, USP2a block -0.9%, IL2 activator 1.4 and Integrin act MD 10.0%.
Screening Cc1cc(C(=O)O)c(=O)[nH]c1C returned PKM2 activator -2.0%, ClpP mod 25.1µM*, Pin1 inh 4.6%, USP2a block 0.4%, IL2 activator -1.7 and Integrin act MD 15.1%.
For CCS(=O)(=O)N1CCN(c2ccc([N+](=O)[O-])c(NCC3CCCO3)c2)CC1 (stereo not given) the results were PKM2 activator 2.0%, ClpP mod -1.6%, Pin1 inh 6.5%, USP2a block 5.6%, IL2 activator -2.7 and Integrin act MD 10µM*.
`CCN1CCN(c2oc(-c3ccc(OC)cc3)nc2C#N)CC1` gave ClpP mod 3.16µM*, Pin1 inh -3.4%, IL2 activator 1.5 and Integrin act MD -23.3%[7.66 µM].
`CC(C)CCNC(=O)c1cnc2sc(N3CCCCCC3)nn2c1=O` gave ClpP mod 12.6µM* and Pin1 inh -6.9%.
For CNC(=O)NC(=O)COC(=O)c1n[nH]c2ccccc12 the results were PKM2 activator -3.8%, Pin1 inh -0.4%, USP2a block 1.4%, IL2 activator -0.2 and Integrin act MD 7.4%.
Screening O=C(c1ccc2c(=O)n(Cc3ccco3)c(=S)[nH]c2c1)N1CCN(Cc2ccc3c(c2)OCO3)CC1 returned ClpP mod 0.2% and Pin1 inh inconclusive.
`CCN(CC)c1ccc(/C=C2\SC(=O)N(C(C)C)C2=O)o1` gave PKM2 activator 12.6µM*, ClpP mod -2.2%, Pin1 inh inconclusive, USP2a block 22.2%, IL2 activator 0.7 and Integrin act MD -38.9%.
Screening Cc1c(OCC(=O)NCc2ccncc2)ccc2c3c(c(=O)oc12)CCC3 returned ClpP mod 3.9%, Pin1 inh -0.9%, USP2a block -0.4%, IL2 activator 3.1 and Integrin act MD -24.9%.
For Cc1ccc2oc(C(=O)Nc3nnc(C)s3)c(C)c2c1 the results were PKM2 activator 5.9%, ClpP mod -0.5%, Pin1 inh 14.8%, USP2a block 1.3%, IL2 activator -1.5 and Integrin act MD 32.9%.
`COc1cccc(-c2nn(C)c3sc(C(=O)NCc4ccco4)cc23)c1` gave PKM2 activator 9.6%, ClpP mod 22.4µM*, Pin1 inh inconclusive, USP2a block 5.2%, IL2 activator -1.5 and Integrin act MD 11.1%.
`O=C1/C(=C/N(C(=O)c2ccco2)c2ccc(Br)cc2)Sc2ccccc21` gave PKM2 activator -22.6%, ClpP mod -2.3%, Pin1 inh 22.8%, USP2a block -1.6%, IL2 activator 1.1 and Integrin act MD -8.0%.
CCCCCCCCCC[n+]1cc(Br)cc(Br)c1 was read as ClpP mod -0.2%.
`COC(=O)c1oc2ccccc2c1N` gave PKM2 activator -14.3%, ClpP mod 25.1µM*, Pin1 inh 5.4%, USP2a block 1.5%, IL2 activator 0.7 and Integrin act MD 2.6%.
CCn1cc(S(=O)(=O)c2ccccc2)c(=O)c2cc(F)c(N3CCCC3)cc21 was read as ClpP mod 25.1µM* and Pin1 inh 2.7%.
Screening COc1ccc(/C=C/c2ccc3ccccc3n2)c(OC)c1 returned ClpP mod 4.3%.
Screening CNC(=O)c1cnn2c(C)cc(C)nc12 returned Pin1 inh 0.0%.
O=C(NCC1CC1)c1ccc2nc(-c3ccoc3)c(-c3ccoc3)nc2c1 was read as ClpP mod -19.7% and Pin1 inh 2.6%.
O=S1(=O)C=C(SCc2cccc(Cl)c2)Nc2ccccc21 was read as PKM2 activator 1.7%, ClpP mod 31.6µM*, Pin1 inh 2.2%, USP2a block -0.4%, IL2 activator -5.0 and Integrin act MD 19.9%.
`COc1ccc(-c2csc3ncnc(N4CCN(c5ccccc5[N+](=O)[O-])CC4)c23)cc1` gave PKM2 activator -4.4%, ClpP mod -1.5%, Pin1 inh 0.5%, USP2a block 4.4%, IL2 activator -2.2 and Integrin act MD 10µM*.
For COc1ccc(-c2cc(C#N)nc(NN)n2)cc1 the results were PKM2 activator -2.6%, ClpP mod -1.6%, Pin1 inh 0.7%, USP2a block -8.8%, IL2 activator -0.4 and Integrin act MD 23.3%.
For CCCN(CCC)c1ccc(/C=C/c2ccnc3ccccc23)cc1 the results were ClpP mod -1.0%.
CCOC(=O)CNc1c(-c2ccc(Cl)cc2)nc2cnccn12 was read as PKM2 activator -3.2%, ClpP mod 28.2µM*, Pin1 inh -1.1%, USP2a block -1.4%, IL2 activator -2.4 and Integrin act MD 11.1%.
`COc1ccc2oc(CS(=O)c3ccccc3)c(C(=O)O)c2c1` (stereo not given) gave PKM2 activator -7.2%, ClpP mod 1.1%, Pin1 inh -2.2%, USP2a block -0.1%, IL2 activator 0.6 and Integrin act MD 12.6µM*.
For CCOC(=O)C1=C(CC)Nc2ccccc2N=C1NC(=O)c1ccc(OC)c(S(=O)(=O)N2CCCCC2C)c1 (stereo not given) the results were PKM2 activator 0.8%, ClpP mod -2.3%, Pin1 inh 29.8%, USP2a block 2.4%, IL2 activator -0.2 and Integrin act MD 14.1µM*.
For CC1(C)Cc2cccc(OCC(=O)N3CCN(c4cccc(C(F)(F)F)c4)CC3)c2O1 the results were ClpP mod -0.4%, Pin1 inh -0.7%, USP2a block -3.3%, IL2 activator -0.7 and Integrin act MD -5.8%.
`O=S(=O)(c1ccccc1Cl)N1CCN(c2nc(-c3cccs3)nc3ccccc23)CC1` gave ClpP mod 4.3% and Pin1 inh -4.0%.
`N#Cc1nc(-c2ccc(COc3ccc(Cl)cc3)o2)oc1N1CCC(C(N)=O)CC1` gave ClpP mod 31.6µM* and Pin1 inh -0.5%.
